Bioassay records as filed in PubChem BioAssay.
Rows were chosen to be rich in hits. Some 2.4% of all compounds tested hit in one or more screens of this group.
MEKK3 PB1 HTS – modulators (inhibitors or enhancers) of MEK5 binding to human MEKK3 PB1 domain | Q99759 | bead-based flow cytometry, Alexa488-MEK5 binding to MEKK3; actives lie on both sides; 0 = blocked by unlabeled MEK5, 100 = vehicle | binding response (% of control), % at 10 µM | 1.4% of 290,000 active | AID 1529;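 active = binding response more than 3 SD above or below the average of its plate-row segment, actives on both sides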;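 note: Alexa488 bead fluorescence after subtracting the streptavidin-only scavenger bead signal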
Target sequence (Q99759 whole entry, looked up, the tested form may be a part): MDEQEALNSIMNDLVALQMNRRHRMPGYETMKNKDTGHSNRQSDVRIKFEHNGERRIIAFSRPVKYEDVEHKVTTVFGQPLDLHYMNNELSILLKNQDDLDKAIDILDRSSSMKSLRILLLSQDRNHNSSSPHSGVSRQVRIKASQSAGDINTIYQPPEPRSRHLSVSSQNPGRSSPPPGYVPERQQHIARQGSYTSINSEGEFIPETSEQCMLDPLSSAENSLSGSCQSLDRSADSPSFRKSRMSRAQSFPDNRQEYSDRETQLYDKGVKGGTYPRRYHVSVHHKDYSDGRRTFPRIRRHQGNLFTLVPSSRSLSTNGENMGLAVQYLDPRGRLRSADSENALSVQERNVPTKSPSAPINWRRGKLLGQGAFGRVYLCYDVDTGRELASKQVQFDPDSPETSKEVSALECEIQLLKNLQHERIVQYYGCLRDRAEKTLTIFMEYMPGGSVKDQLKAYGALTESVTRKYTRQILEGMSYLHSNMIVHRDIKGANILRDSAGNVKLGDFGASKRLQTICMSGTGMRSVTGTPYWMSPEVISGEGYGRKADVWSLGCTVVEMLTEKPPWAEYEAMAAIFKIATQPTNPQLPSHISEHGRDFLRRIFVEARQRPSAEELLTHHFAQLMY
MEKK2 mut-MEK5 – signal of MEK5 binding to mutant human MEKK2 PB1 domain; AID 1530; percent response, % at 10 µM; bead flow cytometry, Alexa488-MEK5 binding to MEKK2 mutant; 0.35% of 290,000 active; in the data active = percent response above about 24%, passing the limit was not always enough
Arbovirus anti – arbovirus infection inhibition | inhibition, % at 10 µM | 0.37% of 200,000 active | arbovirus infection cell-based antiviral screen; in the data active = inhibition above about 30%
Pf gametocyte – inhibitors of late stage P. falciparum gametocyte viability | 0.065% of 150,000 active | P. falciparum stage V gametocytes, ATP luminescence, 24 h | inhibition, % at 10.9 µM | AID 743093;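 active = inhibition above the mean plus 3 SD of compounds within the control limits, set per campaign, cut at about 38% in these data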;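 note: 0% = DMSO wells and 100% = medium only without gametocytes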
MEKK2 WT-MEK5 – raises or lowers MEK5 binding to wildtype human MEKK2 PB1 domain. Q9Y2U5. bead flow cytometry, Alexa488-MEK5 binding to MEKK2 WT; actives lie on both sides. binding response (% of control), % at 10 µM. 1.1% of 290,000 active; in the data active = binding response below about 67% or above about 130%
MEKK2wt confirm – raises or lowers MEK5 binding to wildtype human MEKK2, retest; shares compounds with MEKK3 PB1 HTS; bead flow cytometry, Alexa488-MEK5 binding to MEKK2 WT; actives lie on both sides; binding response (% of control), % at 10 µM; 2.4% of 5,900 active; in the data active = binding response below about 16% or above about 210%; inactive = in between
MEKK2mut confirm – signal of MEK5 binding to mutant human MEKK2, retest | shares compounds with MEKK3 PB1 HTS | bead flow cytometry, Alexa488-MEK5 binding to MEKK2 mutant | percent response, % at 10 µM | 2% of 5,900 active | AID 1893; in the data active = percent response mostly above about 71%, no sharp cut-off; inactive = mostly below about 38%;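 note: higher means compound restores mutant binding toward wildtype level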
MEKK3-MEK5 inh – MEKK3-MEK5 PB1 inhibition, single concentration confirmation; bead flow cytometry, Alexa488-MEK5 binding to MEKK3; hits give low values; AID 1894; 1.8% of 5,900 active; shares compounds with MEKK3 PB1 HTS; binding response (% of control), % at 10 µM;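 active = binding response below 72% of control, or above a set upper limit, though filed actives all read lower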;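 note: 100% = DMSO only wells and 0% = binding blocked by excess unlabeled MEK5; lower values mean stronger disruption of MEK5 binding to MEKK3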
Numbers without * were called inactive; . = no result shown; [ ] = dose if it differs, or a comment.

SMILES | MEKK3 PB1 HTS | MEKK2 mut-MEK5 | Arbovirus anti | Pf gametocyte | MEKK2 WT-MEK5 | MEKK2wt confirm | MEKK2mut confirm | MEKK3-MEK5 inh
CCNc1nc2cccnc2s1 | 86 | -25 | . | 2 | 92 | . | . | .
c1coc(CNc2c3c(nc4ncnn24)CCCC3)c1 | 99 | 8 | 28 | . | 102 | . | . | .
COc1ccc2cc3cc(C(=O)NCCN4CCN(c5ccccc5F)CC4)oc3nc2c1 | . | . | -4 | . | . | . | . | .
COc1cc2nc(N3CCNCC3)nc(N)c2cc1OC | 99 | -3 | -7 | -13 | 106 | . | . | .
NC(=O)c1ccsc1NC(=O)CSc1nnc(Nc2ccccc2)s1 | 107 | 7 | 2 | 9 | 102 | . | . | .
CN1CCC(=O)N([C@H](CSc2ccccc2)c2ccccc2)CC1 | 101 | 0 | . | -40 | 109 | . | . | .
CCN(CC)CC(=O)N1N=C(c2cccs2)CC1c1ccco1 (centres undefined) | 102 | 11 | 0 | . | 103 | . | . | .
Cc1ccc(NC(=O)CN(C)CC(=O)Nc2cccc(F)c2)cc1S(=O)(=O)N1CCCCCC1 | . | . | -22 | 9 | . | . | . | .
COc1ccc(-n2cc(CNCCc3nc(C)cc(C)n3)c(-c3ccccc3Cl)n2)cc1 | 95 | 1 | -7 | -12 | 114 | . | . | .
Cc1c(C#N)c(N=CN(C)C)c(C(=O)c2ccccc2)n1-c1ccc(Br)cc1 | 92 | -2 | 6 | . | 93 | . | . | .
CCOC(=O)c1c(NC(=O)CCN2CCOCC2)sc2c1CC(C)(C)OC2 | 113 | 8 | 5 | . | 114 | . | . | .
COc1ccc(C)cc1Nc1n[n+](-c2ccccc2)c(-c2ccc(NC(C)=O)cc2)s1 | 106 | 10 | . | . | 142* | 147 | 30 | 107
O=C(Nc1cccc(-c2cccc(Cl)c2)c1)C1CCN(CC2CCOC2)CC1 (centres undefined) | 108 | 41* | . | . | 151* | 161 | 35 | 111
Cc1ccc(S(=O)(=O)NNc2nnc(C)c(=O)[nH]2)cc1 | 135* | 5 | 7 | -10 | 129 | 101 | -6 | 99
CS(=O)(=O)N1CCN(C(=O)Cc2cccs2)CC1 | 63*[inhibitor] | -9 | 5 | . | 79 | 111 | 13 | 109
O=C(CSCc1ccco1)N1CCc2ccccc21 | 98 | -2 | . | . | 94 | . | . | .
Fc1cccc(NC(=S)NCc2cccnc2)c1 | 104 | 13 | 10 | 1 | 106 | . | . | .
CCCCC1(Cc2ccc(OC)c([N+](=O)[O-])c2)C(=O)N(c2ccccc2)N(c2ccccc2)C1=O | 113 | 4 | 7 | . | 107 | . | . | .
O=C(O)c1ccc(Cn2cc(C(F)(F)F)ccc2=O)cc1 | 37*[inhibitor] | -17 | 6 | -2 | 49 | 101 | -3 | 106
CC1(c2nnc(Cc3ccccc3)o2)CC(c2cccnc2)=NO1 (centres undefined) | 107 | 3 | . | 12 | 101 | . | . | .
CCCCNC(=O)Cn1nc([N+](=O)[O-])c([N+](=O)[O-])c1C | 106 | 0 | 12 | . | 110 | . | . | .
O=C1CC(c2ccccc2)CN1C(=O)c1cccnc1 (centres undefined) | 141* | 6 | 3 | 1 | 124 | 102 | 0 | 99
O=C(O)c1cccnc1SC1CC(=O)N(c2ccccc2)C1=O (centres undefined) | 128* | 33 | . | -3 | 117 | 95 | -7 | 96
N#Cc1cc([N+](=O)[O-])cnc1NCC(O)CO (centres undefined) | 2.0*[inhibitor] | -18 | 3 | 15 | 2.0*[inhibitor] | 103 | 4 | 101
CCN(CC)S(=O)(=O)c1cccc(NC(=O)Nc2cccc(C(F)(F)F)c2)c1 | 102 | 20 | -33 | -30 | 219* | 183 | 45 | 104
SMILES | MEKK3 PB1 HTS | MEKK2 mut-MEK5 | Arbovirus anti | Pf gametocyte | MEKK2 WT-MEK5 | MEKK2wt confirm | MEKK2mut confirm | MEKK3-MEK5 inh
CCc1ccc(OCC2c3cc(OC)c(OC)cc3CCN2C(=S)NC)cc1 (centres undefined) | 134* | 0 | -25 | -14 | 117 | 102 | 7 | 102
CC1CC(C)CN(c2ccc(NS(=O)(=O)c3ccccc3)cc2C(=O)O)C1 (centres undefined) | 96 | -7 | . | . | 93 | . | . | .
C=CCSc1ncccc1C(=O)NCc1ccccc1 | 103 | 0 | 1 | . | 102 | . | . | .
Cc1ccccc1CCN(C(=O)Cn1nnc2ccccc21)C(C(=O)NC(C)(C)C)c1ccsc1 (centres undefined) | 76*[inhibitor] | -14 | 11 | -16 | 81 | 100 | 2 | 99
Cc1cccc(NC(=S)N/N=C/c2ccc([N+](=O)[O-])s2)c1 | 86 | -7 | -44 | . | 50*[inhibitor] | 63 | -23 | 91
O=C(CN1CCC(O)(c2cccc(F)c2)CC1)NCCc1c[nH]c2ccccc12 | 124 | 46 | . | -3 | 178* | 129 | 22 | 108
COc1cccc(CN2C(=O)NC3(CCCCCC3)C2=O)c1 | 103 | -4 | . | . | 97 | . | . | .
Cc1cccc(C)c1OCC(=O)N=Nc1c(O)[nH]c2ccc(Br)cc12 | . | . | -36 | . | . | . | . | .
CCn1c2ccccc2c2nnc(SCC(=O)Nc3c(C)n(C)n(-c4ccccc4)c3=O)nc21 | 2.0*[inhibitor] | -17 | -7 | . | 2.0*[inhibitor] | 101 | -2 | 97
CCC(Oc1cc(Cl)ccc1Cl)C(=O)N1CCCN(C)CC1 (centres undefined) | 102 | 4 | . | . | 103 | . | . | .
COc1cc2nc(N3CCN(c4cc(C)ccc4C)CC3)nc(N)c2cc1OC | 106 | 42* | . | . | 186* | 226* | 75* | 113
O=C(CC(c1ccco1)S(=O)(=O)c1ccccc1)c1ccccc1 (centres undefined) | 136* | 1 | 6 | -17 | 118 | 98 | 3 | 102
COc1cc(CNCc2ccc(Br)cc2)cc(OC)c1 | 99 | 11 | . | . | 110 | . | . | .
O=C(/C(=C/c1ccc(Cl)cc1)c1nc2ccccc2[nH]1)c1cccs1 | 91 | -1 | -46 | . | 96 | . | . | .
CCCC1=NN(C(=O)CCc2ccccc2O)C(O)(C(F)(F)F)C1 (centres undefined) | 138* | 3 | 13 | -1 | 107 | 97 | 3 | 100
CCSc1nnc(NC(=O)[C@@H](NC(=O)c2ccc(C(C)(C)C)cc2)C(C)C)s1 | 93 | -1 | 10 | -21 | 90 | . | . | .
C=C1N(c2cccc(Cl)c2)C(=O)OC1(C)C | 96 | -8 | -3 | 9 | 88 | . | . | .
Cc1ccc(C)c(NC(=O)c2cc(-c3cc(C)ccc3O)n[nH]2)c1 | 100 | -1 | . | . | 97 | . | . | .
Cc1ccccc1C(=O)NC(=S)Nc1ccc2[nH]c(=O)[nH]c2c1 | 135* | 3 | -5 | 3 | 117 | 96 | -1 | 99
N/C(Cc1ccc([N+](=O)[O-])cc1)=N\OC(=O)c1ccc(Br)cc1 | 132* | 1 | 2 | -1 | 109 | 106 | 5 | 105
